Measured values published in PubChem BioAssay (NCATS).
Several values for one entry are separate records, joined by “and”; a condition that tells them apart may be missing. Identical values can stand only once. Results filed as inconclusive are left out. A number with no mark means an inactive call. Activity calls are given as the source filed them. Unless noted, the call rests on the fitted dose curve.

Target: Cytochrome P450 1A2 (Homo sapiens) (UniProt P05177)
Experiment: p450-cyp1a2 (AID 410)
Conditions: recombinant CYP1A2, luciferin-ME demethylation, luminescence; series mostly up to 25.6 µM
Outline: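 Read-out is luminescence from luciferin produced by CYP1A2 demethylation of Luciferin-ME (100uM, at Km). Detection reagent stopped the 60 min NADPH-dependent reaction; signals were normalized to 57 uM furafylline.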
Potency means the concentration at half of the fitted maximal effect.

Chain of Cytochrome P450 1A2 (Homo sapiens) (P05177 whole entry, looked up): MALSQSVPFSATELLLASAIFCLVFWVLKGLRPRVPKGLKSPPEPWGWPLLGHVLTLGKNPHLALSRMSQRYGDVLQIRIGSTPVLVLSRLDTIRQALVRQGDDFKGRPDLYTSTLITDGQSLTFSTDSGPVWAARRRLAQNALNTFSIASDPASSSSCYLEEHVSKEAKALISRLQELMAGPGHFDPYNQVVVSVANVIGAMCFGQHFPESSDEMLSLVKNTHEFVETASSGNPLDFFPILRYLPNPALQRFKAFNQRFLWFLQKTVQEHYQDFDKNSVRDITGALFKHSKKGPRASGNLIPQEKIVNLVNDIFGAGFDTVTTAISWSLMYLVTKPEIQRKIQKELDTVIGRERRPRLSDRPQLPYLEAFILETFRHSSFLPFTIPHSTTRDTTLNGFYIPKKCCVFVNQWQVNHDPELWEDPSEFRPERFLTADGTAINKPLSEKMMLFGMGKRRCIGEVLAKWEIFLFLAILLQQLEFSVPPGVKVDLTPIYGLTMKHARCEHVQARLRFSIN

SMILES	Potency
CC(C)N(CCC(=O)c1ccc2ccccc2c1)Cc1ccccc1	3.98 µM (active) and 2.51 µM (active)
Cn1cnc2c(NCc3ccccc3)nc(NCCO)nc21	7.94 µM (active) and 5.01 µM (active)
C[C@@H](C1=C(CCN(C)C)Cc2ccccc21)c1ccccn1	20 µM (active)

System: not listed separately
Experiment: Cell Viability - BJ (AID 421);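 further: cells exposed to compound for 40 hours at 37 °C before readout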
Conditions: BJ fibroblast viability, qHTS
Outline: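 Normal human BJ foreskin fibroblasts, 1500/well in complete medium, treated 40 hr at 37 °C. Cellular ATP by CellTiter-Glo luminescence; normalized to DMSO and 100 uM tamoxifen, AC50 from Hill fit.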

SMILES	Potency
CCCCC(CC)COC(=O)c1ccccc1C(=O)O (stereo not given)	> 92 µM
CCCC(=O)c1cc(O)c(O)cc1O	> 92 µM
Cc1cc(C(C)(C)C)c(O)c(C(C)(C)C)c1	> 92 µM
O=C(Oc1ccccc1)c1ccccc1O	> 92 µM
CC(C)(c1ccc(O)cc1)c1ccc(O)cc1	> 92 µM
O=C(NO)c1ccccc1	> 92 µM
c1ccc2occc2c1	> 92 µM
C1=CC2C3C=CC(C3)C2C1 (stereo not given)	> 92 µM
CC(=O)OC/C=C(C)/C=C/C=C(C)/C=C/C1=C(C)CCCC1(C)C	> 92 µM
Brc1ccccc1-c1ccccc1	> 92 µM
CC(C)C(C)(C)C(C)(C)C(C)(C)S	> 92 µM
Nc1cccc2c(N)cccc12	> 92 µM
OCc1c[nH]c2ccccc12	> 92 µM
CCCCCCCCCCCCCCCC[n+]1ccccc1	55.8 µM (active)
Cc1ccc(O)cc1	> 92 µM
Nc1ccc(O)cc1	62.8 µM (active)
Oc1ccccc1	> 92 µM
O=C(c1ccccc1)c1ccccc1	> 92 µM
CC(C)(C)c1ccc(O)c(O)c1	> 92 µM
COc1cc(C=O)ccc1O	> 92 µM

System: not listed separately
Experiment: Cell Viability - Jurkat (AID 426;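 active means dose-dependent loss of cell ATP signal giving a full or clear fitted curve, ranked by lower potency value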)
Conditions: qHTS
Outline: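 Cytotoxicity was scored as loss of cellular ATP, measured by luciferase-based luminescence, in Jurkat clone E6-1 cells after 40 h compound treatment; tamoxifen and doxorubicin served as positive controls.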

SMILES	Potency
CCCCC(CC)COC(=O)c1ccccc1C(=O)O (stereo not given)	> 92 µM
Cc1cc(C(C)(C)C)c(O)c(C(C)(C)C)c1	> 92 µM
O=C(Oc1ccccc1)c1ccccc1O	> 92 µM
CC(C)(c1ccc(O)cc1)c1ccc(O)cc1	> 92 µM
c1ccc2occc2c1	> 92 µM
C1=CC2C3C=CC(C3)C2C1 (stereo not given)	> 92 µM
CC(=O)OC/C=C(C)/C=C/C=C(C)/C=C/C1=C(C)CCCC1(C)C	63.9 µM (active)
Brc1ccccc1-c1ccccc1	> 92 µM
CC(C)C(C)(C)C(C)(C)C(C)(C)S	> 92 µM
Nc1cccc2c(N)cccc12	> 92 µM
OCc1c[nH]c2ccccc12	> 92 µM
CCCCCCCCCCCCCCCC[n+]1ccccc1	19.2 µM (active)
Cc1ccc(O)cc1	> 92 µM
Nc1ccc(O)cc1	38.6 µM (active)
Oc1ccccc1	> 92 µM
O=C(c1ccccc1)c1ccccc1	> 92 µM
CC(C)(C)c1ccc(O)c(O)c1	49.4 µM (active)
Nc1c2ccccc2nc2ccccc12	31.9 µM (active)
COc1cc(C=O)ccc1O	> 92 µM

System: not listed separately
Experiment: Cell Viability - Hek293 (AID 427;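 active means compounds whose dose-response curve shows a full or clear partial loss of cell viability, called from curve shape rather than a numeric limit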;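 further: cells exposed to compound for 40 hours at 37 °C before reading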)
Conditions: qHTS
Outline: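 HEK293 cells in complete medium were exposed to compound for 40 hr at 37 °C, then cellular ATP was read by CellTiter-Glo luminescence. Data were normalized to DMSO (basal) and 100 uM tamoxifen (100% inhibition), and AC50 came from Hill fits.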

SMILES	Potency
CCCCC(CC)COC(=O)c1ccccc1C(=O)O (stereo not given)	> 92 µM
CCCC(=O)c1cc(O)c(O)cc1O	> 92 µM
Cc1cc(C(C)(C)C)c(O)c(C(C)(C)C)c1	> 92 µM
O=C(Oc1ccccc1)c1ccccc1O	> 92 µM
CC(C)(c1ccc(O)cc1)c1ccc(O)cc1	> 92 µM
O=C(NO)c1ccccc1	> 92 µM
c1ccc2occc2c1	> 92 µM
C1=CC2C3C=CC(C3)C2C1 (stereo not given)	> 92 µM
CC(=O)OC/C=C(C)/C=C/C=C(C)/C=C/C1=C(C)CCCC1(C)C	> 92 µM
Brc1ccccc1-c1ccccc1	> 92 µM
CC(C)C(C)(C)C(C)(C)C(C)(C)S	> 92 µM
Nc1cccc2c(N)cccc12	> 92 µM
OCc1c[nH]c2ccccc12	> 92 µM
CCCCCCCCCCCCCCCC[n+]1ccccc1	54.4 µM (active)
Cc1ccc(O)cc1	> 92 µM
Nc1ccc(O)cc1	47.3 µM (active)
Oc1ccccc1	> 92 µM
O=C(c1ccccc1)c1ccccc1	> 92 µM
COc1cc(C=O)ccc1O	> 92 µM

System: not listed separately
Experiment: Cell Viability - HepG2 (AID 433);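 further: potency for ATP loss meaning cytotoxicity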
Conditions: qHTS
Outline: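 In this qHTS format, a 40 h, 37 °C compound incubation of HepG2 cells in complete medium precedes a 20 min CellTiter-Glo step at room temperature. Tamoxifen and doxorubicin serve as positive controls; Hill-equation fits yield AC50.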

SMILES	Potency
CCCCC(CC)COC(=O)c1ccccc1C(=O)O (stereo not given)	> 92 µM
CCCC(=O)c1cc(O)c(O)cc1O	> 92 µM
Cc1cc(C(C)(C)C)c(O)c(C(C)(C)C)c1	> 92 µM
O=C(Oc1ccccc1)c1ccccc1O	> 92 µM
CC(C)(c1ccc(O)cc1)c1ccc(O)cc1	> 92 µM
O=C(NO)c1ccccc1	> 92 µM
c1ccc2occc2c1	> 92 µM
C1=CC2C3C=CC(C3)C2C1 (stereo not given)	> 92 µM
CC(=O)OC/C=C(C)/C=C/C=C(C)/C=C/C1=C(C)CCCC1(C)C	> 92 µM
Brc1ccccc1-c1ccccc1	> 92 µM
CC(C)C(C)(C)C(C)(C)C(C)(C)S	> 92 µM
Nc1cccc2c(N)cccc12	> 92 µM
OCc1c[nH]c2ccccc12	> 92 µM
CCCCCCCCCCCCCCCC[n+]1ccccc1	32.8 µM (active)
Cc1ccc(O)cc1	> 92 µM
Oc1ccccc1	> 92 µM
O=C(c1ccccc1)c1ccccc1	> 92 µM
CC(C)(C)c1ccc(O)c(O)c1	> 92 µM
COc1cc(C=O)ccc1O	> 92 µM
